Measured values as given in PubChem BioAssay AID1159580 (chemical genetic matrix, 2015).
“And” between values parts separate entries of the source, which are not always exact repeats. Equal values may be shown once. The whole screen tested about 5,500 compounds, of which about 2,000 (36%) were called active. Another 18% or so got no clear call; they are omitted. No stated cut-off is given here; in the data, active means normalized growth mostly below about 0.91 (no sharp cut-off); inconclusive means no clear call, values can overlap the other calls; inactive means mostly above about 0.92. Some of the results follow.

Experiment: chemical genetic growth profiling, strain panel (AID 1159580);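 further: tested at 20 µM; growth read once vehicle control cultures reached saturation at 30 °C; 1 = growth at the plate median or of vehicle wells; lower values mean less growth of the strain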
Details: S. cerevisiae deletion strains, growth OD

Measured: normalized growth

C[N+](C)(C)CC(O)CC(=O)O (stereo unspecified)
inactive: locus YAL013W, strain DEP1, active compounds read low 1.02 | locus YAL021C, strain ccr4, active compounds read low 1.01 | locus YAL026C, strain drs2, active compounds read low 0.982 | locus YAL030W, strain snc1, active compounds read low 0.982 | locus YBL061C, strain skt5, active compounds read low 0.977 | locus YBR009C, strain hhf1, active compounds read low 1 | locus YBR021W, strain FUR4, active compounds read low 0.992 | locus YBR023C, strain chs3, active compounds read low 0.985 | locus YBR171W, strain sec66, active compounds read low 0.981 | locus YBR229C, strain ROT2, active compounds read low 1 | locus YBR231C, strain swc5, active compounds read low 0.974 | locus YBR279W, strain paf1, active compounds read low 0.998 | locus YCL011C, strain gbp2, active compounds read low 0.978 | locus YCL016C, strain dcc1, active compounds read low 0.96 | locus YCL029C, strain bik1, active compounds read low 1 | locus YCL069W, strain vba3, active compounds read low 0.981 | locus YCR088W, strain abp1, active compounds read low 0.986 | locus YDL005C, strain med2, active compounds read low 0.98 | locus YDL035C, strain GPR1, active compounds read low 1.02 | locus YDL040C, strain nat1, active compounds read low 0.982 | locus YDL074C, strain BRE1, active compounds read low 1.01 | locus YDL101C, strain DUN1, active compounds read low 1 | locus YDL134C, strain PPH21, active compounds read low 1.01 | locus YDL185W, strain tfp1, active compounds read low 0.996 | locus YDL192W, strain arf1, active compounds read low 0.997 | locus YDR001C, strain nth1, active compounds read low 0.975 | locus YDR069C, strain doa4, active compounds read low 1.01 | locus YDR101C, strain arx1, active compounds read low 0.983 | locus YDR137W, strain rgp1, active compounds read low 0.972 | locus YDR150W, strain NUM1, active compounds read low 1.01 | locus YDR159W, strain sac3, active compounds read low 1.02 | locus YDR162C, strain NBP2, active compounds read low 1 | locus YDR195W, strain ref2 0.96 | locus YDR297W, strain sur2, active compounds read low 0.998 | locus YDR318W, strain mcm21, active compounds read low 0.999 | locus YDR334W, strain swr1, active compounds read low 0.969 | locus YDR335W, strain msn5, active compounds read low 0.971 | locus YDR388W, active compounds read low 1.01 | locus YDR392W, strain spt3, active compounds read low 0.973 | locus YDR502C, strain sam2, active compounds read low 1.02 | locus YEL003W, strain gim4, active compounds read low 0.986 | locus YEL037C, strain rad23, active compounds read low 0.969 | locus YEL061C, strain CIN8 (second series), active compounds read low 0.981 | locus YEL061C, strain CIN8, active compounds read low 1 | locus YER015W, strain faa2, active compounds read low 0.977 | locus YER016W, strain bim1, active compounds read low 0.965 | locus YER110C, active compounds read low 0.991 | locus YER111C, strain swi4, active compounds read low 0.96 | locus YER155C, strain BEM2 (second series), active compounds read low 0.965 | locus YER155C, strain BEM2, active compounds read low 0.995 | locus YER167W, strain BCK2, active compounds read low 0.995 | locus YFR010W, strain ubp6, active compounds read low 1 | locus YGL078C, strain dbp3, active compounds read low 1 | locus YGL086W, strain mad1, active compounds read low 0.998 | locus YGL167C, strain pmr1, active compounds read low 0.98 | locus YGL173C, strain kem1, active compounds read low 0.968 | locus YGL227W, strain vid30, active compounds read low 0.985 | locus YGL240W, strain doc1, active compounds read low 0.998 | locus YGL248W, strain PDE1, active compounds read low 1 | locus YGL253W, strain hxk2, active compounds read low 0.957 | locus YGR078C, strain PAC10, active compounds read low 1 | locus YGR135W, strain pre9, active compounds read low 0.994 | locus YGR229C, strain SMI1, active compounds read low 1.02 | locus YGR252W, strain gcn5, active compounds read low 1 | locus YHR013C, strain ard1, active compounds read low 0.95 | locus YHR027C, strain rpn1, active compounds read low 0.984 | locus YHR030C, strain SLT2, active compounds read low 1 and 0.979 | locus YHR079C, strain IRE1 (second series), active compounds read low 0.999 | locus YHR079C, strain IRE1, active compounds read low 0.976 | locus YHR094C, strain hxt1, active compounds read low 0.996 | locus YHR129C, strain ARP1, active compounds read low 0.999 | locus YHR142W, strain chs7, active compounds read low 0.968 | locus YHR200W, strain rpn10, active compounds read low 1 | locus YIL066C, strain RNR3, active compounds read low 1.02 | locus YIL073C, strain SPO22, active compounds read low 1.04 | locus YIL125W, strain kgd1, active compounds read low 1 | locus YIR030C, strain dcg1, active compounds read low 0.998 | locus YJL092W, strain hpr5, active compounds read low 0.984 | locus YJL095W, strain BCK1 (second series), active compounds read low 0.974 | locus YJL095W, strain BCK1, active compounds read low 1 and 0.989 | locus YJL115W, strain asf1, active compounds read low 0.977 | locus YJL129C, strain trk1, active compounds read low 0.983 | locus YJL134W, strain LCB3, active compounds read low 1 | locus YJL154C, strain vps35, active compounds read low 0.975 | locus YJL164C, strain tpk1, active compounds read low 0.989 | locus YJL166W, strain qcr8, active compounds read low 1.02 | locus YJL168C, strain set2, active compounds read low 0.997 | locus YJL187C, strain SWE1 (second series), active compounds read low 1.01 | locus YJR043C, strain POL32, active compounds read low 1 | locus YJR066W, strain TOR1, active compounds read low 0.929 | locus YJR075W, strain HOC1, active compounds read low 1.01
